Laboratory results published in PubChem BioAssay (NCATS).
Results filed as inconclusive are left out. Entries that show only a call come without a potency. Activity calls are given as the source filed them. Unless noted, calls come from the whole dose curve.

Key:
[1] = qHTS assay for measurement of the activity of small molecule inhibitors on Zika virus induced Caspase-3 activity in human iPSC derived neural progenitor cells (hNPCs) (AID 1224857; active = well fitted curve in the direction sought with a large enough effect; an effect the other way counts as inactive or inconclusive; note: nearly all actives have a fitted effect of over 65% in size)
Outline: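 Cells were plated at 350 per well and grown 16 to 20 hours. Compound pretreatment lasted one hour, after which ZIKV (2 FFU/cell) was added for 6 hours. Percent inhibition was normalized between uninfected and infected controls.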

[2] = qHTS assay for measurement of the activity of small molecule inhibitors on Zika virus induced Caspase-3 activity in human astrocytoma cells (AID 1224859; active = well fitted curve in the direction sought with a large enough effect; an effect the other way counts as inactive or inconclusive)
Outline: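 Percent inhibition of virus-induced caspase-3/7 signal is calculated against uninfected and ZIKV-infected control cells. Cells are SNB-19, infected at 2 FFU/cell for 6 h after 1 h compound exposure.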

[3] = Natriuretic polypeptide receptor (hNpr1) antagonism - Pilot counterscreen GloSensor control cell line (AID 1347045); note: potency is the fitted concentration of half-maximal effect
Outline: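 Control counterscreen: luciferase cGMP-biosensor HEK293 cells (no Npr1) received compound for 30 min at room temperature after GloSensor substrate loading. Luminescence was measured before and 20 min after soluble guanylyl cyclase activation by 50 uM nitroprusside.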

[4] = target: Atrial natriuretic peptide receptor 1 (Homo sapiens) (UniProt P16066); experiment: Natriuretic polypeptide receptor (hNpr1) antagonism - Pilot screen (AID 1347049);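 note: HEK293 cells with hNpr1 and GloSensor cGMP luciferase stimulated by 0.1 nM hNppA; agonist-evoked cGMP luminescence read 20 min after hNppA addition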; note: potency is the fitted concentration of half-maximal effect
Outline: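 Receptor antagonism read as cGMP-dependent luminescence in hNpr1/pGS-40F HEK293 cells: pre-read after 30 min compound exposure, post-read 20 min after hNppA agonist at 0.1 nM final, all at room temperature, protected from light; A-71915 titration as control.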

[5] = target: Atrial natriuretic peptide receptor 2 (Homo sapiens) (UniProt P20594); experiment: Natriuretic polypeptide receptor (hNpr2) antagonism - Pilot subtype selectivity assay (AID 1347050)
Outline: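 Antagonist mode: compounds (LOPAC1280, seven 1:5 dilutions) added 30 min before 1 nM hNppC stimulation of hNpr2-HEK293 cGMP-sensor cells; luminescence read before and 20 min after agonist at ambient temperature.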

[6] = P-glycoprotein substrates identified in KB-3-1 adenocarcinoma cell line, qHTS therapeutic library screen (AID 1346986; active = well fitted curve in the direction sought with a large enough effect; an effect the other way counts as inactive or inconclusive; note: nearly all actives have a fitted effect of over 60% in size;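 note: potency is the fitted concentration of half-maximal effect; potency is for cytotoxicity meaning loss of cell viability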)
Outline: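 Viability read by CellTiter-Glo after 72 h compound exposure in dose-response of KB-3-1 and KB-8-5-11 (P-gp-high) cells. Hits needed AC50 < 10 uM, >50% maximum response and curve class -1.1 to -2.4. Cherry-picks retested ± tariquidar, including pcDNA/MDR-19 HEK-293 pair.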

[7] = P-glycoprotein substrates identified in KB-8-5-11 adenocarcinoma cell line, qHTS therapeutic library screen (AID 1346987; active = well fitted curve in the direction sought with a large enough effect; an effect the other way counts as inactive or inconclusive; note: nearly all actives have a fitted effect of over 65% in size; note: potency is the fitted concentration of half-maximal effect)
Outline: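 Compounds are pinned in dose-response onto KB-8-5-11 cells (500 cells/well, colchicine-free medium) and left 72 h at 37 degree C. CellTiter-Glo luminescence then yields AC50 values.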

Chain of Atrial natriuretic peptide receptor 2 (Homo sapiens) (P20594 whole entry, looked up): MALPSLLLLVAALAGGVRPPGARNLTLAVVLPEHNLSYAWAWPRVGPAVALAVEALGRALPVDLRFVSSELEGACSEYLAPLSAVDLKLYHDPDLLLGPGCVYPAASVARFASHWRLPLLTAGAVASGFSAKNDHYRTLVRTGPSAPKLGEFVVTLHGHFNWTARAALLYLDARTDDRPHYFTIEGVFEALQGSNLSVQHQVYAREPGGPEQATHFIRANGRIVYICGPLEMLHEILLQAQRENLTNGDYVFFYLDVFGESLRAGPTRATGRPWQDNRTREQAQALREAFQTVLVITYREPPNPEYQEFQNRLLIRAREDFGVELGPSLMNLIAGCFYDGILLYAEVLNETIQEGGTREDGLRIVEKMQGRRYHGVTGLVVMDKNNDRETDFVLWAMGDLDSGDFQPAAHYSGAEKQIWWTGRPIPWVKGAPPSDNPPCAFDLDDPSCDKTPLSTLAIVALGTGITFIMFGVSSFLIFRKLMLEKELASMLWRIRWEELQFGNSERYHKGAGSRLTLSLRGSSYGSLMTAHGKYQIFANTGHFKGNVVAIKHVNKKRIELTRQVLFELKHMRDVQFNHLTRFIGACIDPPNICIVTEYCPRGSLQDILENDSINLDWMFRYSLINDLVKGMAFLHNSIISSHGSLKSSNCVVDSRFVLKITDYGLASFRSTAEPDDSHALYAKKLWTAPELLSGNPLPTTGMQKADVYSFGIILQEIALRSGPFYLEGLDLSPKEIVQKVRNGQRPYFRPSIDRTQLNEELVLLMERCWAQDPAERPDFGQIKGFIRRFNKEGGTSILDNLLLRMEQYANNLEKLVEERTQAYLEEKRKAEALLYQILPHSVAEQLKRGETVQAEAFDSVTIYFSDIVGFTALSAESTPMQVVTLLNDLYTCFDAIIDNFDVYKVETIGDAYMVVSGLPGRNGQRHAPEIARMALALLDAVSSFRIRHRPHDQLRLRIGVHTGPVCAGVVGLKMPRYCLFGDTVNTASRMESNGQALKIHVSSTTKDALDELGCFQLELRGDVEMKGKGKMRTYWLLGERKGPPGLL
Chain of Atrial natriuretic peptide receptor 1 (Homo sapiens) (P16066 whole entry, looked up): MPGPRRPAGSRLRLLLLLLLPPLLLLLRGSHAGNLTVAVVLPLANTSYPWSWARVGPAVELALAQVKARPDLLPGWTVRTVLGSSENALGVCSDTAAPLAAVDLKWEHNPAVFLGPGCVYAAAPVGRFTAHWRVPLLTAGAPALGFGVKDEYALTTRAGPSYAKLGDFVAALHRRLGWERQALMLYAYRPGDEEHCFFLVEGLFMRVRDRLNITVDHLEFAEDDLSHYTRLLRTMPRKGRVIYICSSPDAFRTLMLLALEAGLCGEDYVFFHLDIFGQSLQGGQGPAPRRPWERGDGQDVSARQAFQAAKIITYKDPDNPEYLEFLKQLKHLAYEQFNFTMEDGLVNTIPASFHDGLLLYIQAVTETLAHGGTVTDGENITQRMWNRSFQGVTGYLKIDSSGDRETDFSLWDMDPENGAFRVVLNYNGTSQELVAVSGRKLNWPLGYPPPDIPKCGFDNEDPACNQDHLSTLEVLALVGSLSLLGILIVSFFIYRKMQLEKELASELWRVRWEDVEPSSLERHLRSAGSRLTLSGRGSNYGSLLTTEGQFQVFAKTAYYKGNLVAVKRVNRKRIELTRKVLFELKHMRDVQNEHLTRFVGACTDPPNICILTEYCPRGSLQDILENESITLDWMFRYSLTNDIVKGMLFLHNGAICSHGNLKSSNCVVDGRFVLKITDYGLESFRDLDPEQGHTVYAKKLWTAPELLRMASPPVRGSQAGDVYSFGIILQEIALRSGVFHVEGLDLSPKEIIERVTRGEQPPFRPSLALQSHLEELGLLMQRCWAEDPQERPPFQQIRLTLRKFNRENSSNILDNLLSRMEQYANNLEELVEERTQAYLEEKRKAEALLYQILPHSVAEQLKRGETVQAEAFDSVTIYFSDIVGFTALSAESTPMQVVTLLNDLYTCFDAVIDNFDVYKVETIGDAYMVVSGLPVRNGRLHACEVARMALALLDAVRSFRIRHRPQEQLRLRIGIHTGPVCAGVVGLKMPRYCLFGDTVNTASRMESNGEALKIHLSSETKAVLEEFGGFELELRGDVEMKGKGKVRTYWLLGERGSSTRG

| Structure (SMILES) | Potency [1] | Potency [2] | Potency [3] | Potency [4] | Potency [5] | Potency [6] | Potency [7] |
| --- | --- | --- | --- | --- | --- | --- | --- |
| O=c1onc2n1-c1cc(Br)ccc1OC2 | inactive | inactive | 0.131 µM (active) | inactive | inactive | – | – |
| c1ccc(C(NCCNC(c2ccccc2)c2ccccc2)c2ccccc2)cc1 | inactive | inactive | 13.1 µM (active) | – | – | – | – |
| CC(C)(C)c1ccc(/C=C/C(=O)Nc2ccc3c(c2)OCCO3)cc1 | inactive | inactive | 16.5 µM (active) | 23.9 µM (active) | – | – | – |
| Nc1ncnc2c1c(-c1ccc(Oc3ccccc3)cc1)cn2C1CCCC1 | inactive | inactive | – | inactive | inactive | 1.64 µM (active) | 14.6 µM (active) |
| CC(=O)SC1CC2=CC(=O)CC[C@]2(C)C2CC[C@@]3(C)C(CC[C@@]34CCC(=O)O4)C12 (stereo not given in full) | inactive | inactive | inactive | inactive | – | – | – |
| O=C(O)CCC/C=C\C[C@@H]1[C@@H](/C=C/[C@H](O)C2Cc3ccccc3C2)[C@@H](F)C[C@@H]1O | inactive | inactive | inactive | inactive | inactive | – | – |
| COC(=O)[C@H](NC(=O)c1cc(-c2ccccc2)nc2ccccc12)c1ccccc1 | inactive | inactive | inactive | inactive | inactive | – | – |
| COc1cc([C@@H]2c3cc4c(cc3[C@H](O)C3COC(=O)[C@@H]32)OCO4)cc(OC)c1OC (stereo not given in full) | inactive | inactive | inactive | inactive | – | – | – |
| CC(=O)NCCc1c[nH]c2ccc(O)cc12 | inactive | inactive | inactive | inactive | inactive | inactive | inactive |
| CNCCc1cnc(CCC(c2ccccc2)c2ccccc2)[nH]1 | inactive | inactive | inactive | inactive | – | – | – |
| CC(N)(C(=O)O)c1ccc(C(=O)O)cc1 (stereo not given) | inactive | inactive | inactive | inactive | inactive | – | – |
| COc1cc(CNC(=O)CCCCCCC(C)C)ccc1O | inactive | inactive | inactive | inactive | inactive | – | – |
| CN(C)S(=O)(=O)c1ccc2c(c1)/C(=C/c1cc3c([nH]1)CCCC3)C(=O)N2 | inactive | inactive | – | – | – | – | 6.51 µM (active) |
| CN1C2CCC1CC(OC(c1ccccc1)c1ccccc1)C2 (stereo not given) | inactive | inactive | inactive | inactive | – | – | – |
| O=c1onc2cnc3ccccc3n12 | inactive | inactive | 0.261 µM (active) | inactive | inactive | – | – |
| CCN(CC)CCOC(=O)c1cc(Cl)c(N)cc1OC | inactive | inactive | inactive | inactive | inactive | – | – |
| O=[N+]([O-])c1cccc2cn[nH]c12 | inactive | inactive | inactive | inactive | inactive | – | – |
| COc1cc2c(CCNC(C)=O)c[nH]c2cc1O | inactive | inactive | inactive | inactive | inactive | – | – |
| N#C/C(=C\c1ccc(O)c(O)c1)C(=O)NCCCNC(=O)/C(C#N)=C/c1ccc(O)c(O)c1 | inactive | inactive | inactive | inactive | inactive | inactive | inactive |
| CCC1(O)CC2CN(CCc3c([nH]c4ccccc34)[C@@](C(=O)OC)(c3cc4c(cc3OC)N(C=O)C3[C@]45CCN4CC=C[C@@](CC)([C@@H](OC(C)=O)[C@]3(O)C(=O)OC)[C@H]45)C2)C1 (stereo not given in full) | inactive | inactive | inactive | inactive | – | – | – |
| COc1ccc(-c2ccc(N)[n+](CCCC(=O)O)n2)cc1 | inactive | inactive | inactive | inactive | inactive | – | – |
| O=C1Nc2ccc(I)cc2/C1=C/c1cc(Br)c(O)c(Br)c1 | inactive | inactive | – | inactive | inactive | inactive | inactive |
| CC1C(=O)N(C)C(=O)c2nc[nH]c21 (stereo not given) | inactive | inactive | inactive | inactive | inactive | – | – |
| CCCCCCC(=O)OC1CC(C)(C)NC(C)(C)C1 | inactive | inactive | inactive | inactive | inactive | – | – |
| CN(C)CCC(c1ccc(Br)cc1)c1ccccn1 (stereo not given) | inactive | inactive | inactive | inactive | – | – | – |
| OC1(c2ccc(Cl)cc2)CCN(Cc2c[nH]c3ccccc23)CC1 | inactive | inactive | inactive | inactive | inactive | – | – |
| c1ccc2nc(C3=NCCN3)ccc2c1 | inactive | inactive | inactive | inactive | inactive | – | – |
| CCCCCCCC/C=C\CCCCCCCC(=O)NCCc1ccc(O)c(O)c1 | inactive | inactive | inactive | inactive | – | – | – |
| N#Cc1cc([N+](=O)[O-])c2sc(C(N)=O)[n+]([O-])c2c1 | inactive | inactive | – | inactive | inactive | inactive | inactive |
| OC[C@H]1O[C@@H](n2cnc3cncnc32)[C@H](O)[C@@H]1O | inactive | inactive | inactive | inactive | inactive | – | – |
